Bioassay records deposited in PubChem BioAssay by The Scripps Research Institute Molecular Screening Center.
hcDAF12 agonist – activators of H. contortus DAF-12 nuclear receptor; HEK293 hcDAF-12 lit1-tk-luc reporter, luminescence; 0% DMSO, 100% Δ7-dafachronic acid; activation, % at 6.8 µM; 370,000 compounds, 1.4% hits;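 active means activation above the mean of all tested compounds plus 3 SD, cut at about 5.5% in these data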;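 further: 100% = response to 3 µM Δ7-dafachronic acid high control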
hgDAF12 agonist – agonists of H. glycines DAF-12 nuclear receptor; HEK293 GAL4-hgDAF12 UAS-luciferase reporter, agonist luminescence; normalized to butyrate control; 370,000 compounds, 1.8% hits; activation, % at 6.8 µM;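 active means activation above a cutoff set at the mean of all screened compounds plus 3 SD, cut at about 10% in these data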;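 further: 0% = DMSO wells and 100% = sodium butyrate wells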
DAX1 inh-1 – inhibits human nuclear receptor DAX1; P51843; HEK293 Gal4-DAX1 luciferase reporter, luminescence; inhibition, % at 6.75 µM; 340,000 compounds, 0.99% hits; AID 504766;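 active means inhibition above the mean over all tested compounds plus 3 SD, cut at about 4.2% in these data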;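 further: 0% = DAX1-transfected cells with DMSO and 100% = empty-vector control cells with DMSO; inhibition shows as a rise in luminescence from relieved DAX1 repression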
Target sequence (P51843 207-470 limits assumed): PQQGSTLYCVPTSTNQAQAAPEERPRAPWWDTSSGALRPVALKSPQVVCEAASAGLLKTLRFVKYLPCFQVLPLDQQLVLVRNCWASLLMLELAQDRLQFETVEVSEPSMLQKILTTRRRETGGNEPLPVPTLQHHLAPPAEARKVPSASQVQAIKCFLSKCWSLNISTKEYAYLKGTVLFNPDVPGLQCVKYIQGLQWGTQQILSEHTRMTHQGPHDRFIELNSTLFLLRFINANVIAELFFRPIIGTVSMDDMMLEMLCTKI
ssDAF12 agonist – activators of S. stercoralis DAF-12 nuclear receptor | 370,000 compounds, 1% hits | HEK293 ssDAF-12/GRIP1 lit1-tk-luc reporter, luminescence; % of 3 µM dafachronic acid response | activation, % at 6.8 µM;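 active means activation above the mean over all tested compounds plus 3 SD, cut at about 0.9% in these data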;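 further: 0% = DMSO-only wells and 100% = 3 µM delta7-dafachronic acid wells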
DAX1 inh-2 – DAX1 (NR0B1) inhibition, primary screen. inhibition, % at 6.8 µM. AID 652010. HEK293T StAR-luciferase reporter, SF-1/DAX-1 repression relief. 370,000 compounds, 1.1% hits;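 active means inhibition above the mean over all tested compounds plus 3 SD, cut at about 3.6% in these data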;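 further: 0% = DAX-1 cells with DMSO and 100% = cells lacking DAX-1 with DMSO; higher inhibition means more luminescence from relief of DAX-1 repression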
AHR activator – human AHR activation; P35869; AHR-responsive luciferase reporter cells, luminescence; activation, % at 5 µM; 320,000 compounds, 2.5% hits; in the data active means activation above about 47%;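 further: 0% = vehicle wells and 100% = reference agonist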
hgDAF12 ag – hgDAF-12 agonism, confirmation assay. shares compounds with hgDAF12 agonist. HEK293 GAL4-hgDAF12 luciferase reporter, agonist mode; percent of butyrate response. activation, % at 6.8 µM. 3,300 compounds, 80% hits;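 active means mean activation over triplicate wells above the hit cutoff derived from the earlier primary screen, cut at about 11% in these data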;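 further: 0% = DMSO low control and 100% = 2 mM sodium butyrate high control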
LXR ag 2 – counter-screen for DAF-12 agonists: agonists of human LXR-beta | shares compounds with hgDAF12 agonist | HEK293 Gal4-LXR luciferase reporter, 24 h | activation, % at 6.8 µM | 3,300 tested, under 10 active | AID 743051;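 active means mean activation of the triplicate above a set limit carried over from the primary screen, none filed active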
* hit, by the source's call. An excerpt weighted towards active compounds, which were near 5.7% of everything screened.

What do the screens show for `COc1ccc(NC(=O)CSc2nnc(-c3ccccc3)n2Cc2ccco2)cc1OC`?
hcDAF12 agonist: -1; hgDAF12 agonist: -2; DAX1 inh-1: -1; ssDAF12 agonist: -2; DAX1 inh-2: -1; AHR activator: 1

How did Cc1ccc(C(=O)N2CCc3ccccc32)o1 do in these assays?
hcDAF12 agonist: 5; hgDAF12 agonist: 15*; DAX1 inh-1: 1; ssDAF12 agonist: 2.1*; DAX1 inh-2: 3.8*; AHR activator: 6; hgDAF12 ag: 16*; LXR ag 2: 1

How did COc1ccc(CC(=O)N2N=C(c3ccncc3)CC2(O)C(F)(F)F)cc1 (configuration not stated) do in these assays?
hcDAF12 agonist: -2; hgDAF12 agonist: -1; DAX1 inh-1: -2; ssDAF12 agonist: -1; DAX1 inh-2: -2; AHR activator: -1

How did O=c1cc(-c2ccccc2)oc2cc(O)ccc12 do in these assays?
hcDAF12 agonist: 2; hgDAF12 agonist: 15*; DAX1 inh-1: 2; ssDAF12 agonist: -1; DAX1 inh-2: 4.5*; hgDAF12 ag: 12*; LXR ag 2: 1

What do the screens show for `CCCOc1ccc2[nH]c(C(=O)N/N=C/c3cc(OC)c(OC)c(OC)c3)cc2c1`?
hcDAF12 agonist: -1; hgDAF12 agonist: 0; DAX1 inh-1: 2; ssDAF12 agonist: -2; DAX1 inh-2: 0; AHR activator: 35

Results for O=C(O)CCSc1ccc2ccccc2n1 ?
hcDAF12 agonist: 1; hgDAF12 agonist: 0; DAX1 inh-1: 0; ssDAF12 agonist: -1; DAX1 inh-2: 0; AHR activator: 3

How did O=C(CS(=O)(=O)c1cn(Cc2ccc(Cl)cc2)c2ccccc12)N1CCCC1 do in these assays?
hcDAF12 agonist: 0; hgDAF12 agonist: 0; DAX1 inh-1: 0; ssDAF12 agonist: -1; DAX1 inh-2: -2; AHR activator: 5

What do the screens show for `Cc1ccc(C)c(N2CCN(c3cnn(-c4nc5ccccc5s4)c(=O)c3Cl)CC2)c1`?
hcDAF12 agonist: 5; hgDAF12 agonist: 14*; DAX1 inh-1: 3; ssDAF12 agonist: 0; DAX1 inh-2: 3.7*; AHR activator: 5; hgDAF12 ag: 12*; LXR ag 2: 1

Results for O=C(CNC(=O)c1ccc(Cl)cc1)NNC(=O)c1ccc(Br)cc1 ?
hcDAF12 agonist: 2; hgDAF12 agonist: -1; DAX1 inh-1: 0; ssDAF12 agonist: -1; DAX1 inh-2: 0; AHR activator: 1

How did Cc1ccc(Cc2c(-c3ccc(Br)cc3)nc3ccc(Br)cn23)cc1 do in these assays?
hcDAF12 agonist: 2; hgDAF12 agonist: 17*; DAX1 inh-1: 3; ssDAF12 agonist: 0; DAX1 inh-2: -2; hgDAF12 ag: 9; LXR ag 2: 0

How did COc1cc(C2CC(=O)Oc3c2c(=O)n(C)c2ccccc32)ccc1O (configuration not stated) do in these assays?
hcDAF12 agonist: 5; hgDAF12 agonist: 5; ssDAF12 agonist: 0; DAX1 inh-2: 0; AHR activator: 2

How did Cc1cc(C(F)(F)F)n2nc(-c3cccs3)cc2n1 do in these assays?
hcDAF12 agonist: 3; hgDAF12 agonist: 5; DAX1 inh-1: 2; ssDAF12 agonist: 1; DAX1 inh-2: 0; AHR activator: 19

How did COc1cccc(/C=c2\s/c(=C\C(=O)C(C)(C)C)[nH]c2=O)c1 do in these assays?
hcDAF12 agonist: -1; hgDAF12 agonist: 1; DAX1 inh-1: -1; ssDAF12 agonist: -1; DAX1 inh-2: 0; AHR activator: 34

How did C/C(=N\NC(=O)c1ccn[nH]1)c1cn(C)nc1C do in these assays?
hcDAF12 agonist: 3; hgDAF12 agonist: 15*; DAX1 inh-1: 2; ssDAF12 agonist: 1.3*; DAX1 inh-2: 2; AHR activator: 25; hgDAF12 ag: 10; LXR ag 2: 0
